Screening data (PubChem BioAssay)
The sample as a whole holds a higher share of hits than the screen did.
GBA activity: human lysosomal glucosylceramidase modulation; P04062; purified enzyme, resorufin glucoside fluorescence (screen aimed at inhibitors), 20 min; Potency, µM; 48,000 compounds, 1.1% hits; AID 360; in the data active means potency below about 15 µM; inconclusive means mostly about 16 µM to 33 µM;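 further: the screen sought inhibitors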
Target sequence (P04062 whole entry, looked up): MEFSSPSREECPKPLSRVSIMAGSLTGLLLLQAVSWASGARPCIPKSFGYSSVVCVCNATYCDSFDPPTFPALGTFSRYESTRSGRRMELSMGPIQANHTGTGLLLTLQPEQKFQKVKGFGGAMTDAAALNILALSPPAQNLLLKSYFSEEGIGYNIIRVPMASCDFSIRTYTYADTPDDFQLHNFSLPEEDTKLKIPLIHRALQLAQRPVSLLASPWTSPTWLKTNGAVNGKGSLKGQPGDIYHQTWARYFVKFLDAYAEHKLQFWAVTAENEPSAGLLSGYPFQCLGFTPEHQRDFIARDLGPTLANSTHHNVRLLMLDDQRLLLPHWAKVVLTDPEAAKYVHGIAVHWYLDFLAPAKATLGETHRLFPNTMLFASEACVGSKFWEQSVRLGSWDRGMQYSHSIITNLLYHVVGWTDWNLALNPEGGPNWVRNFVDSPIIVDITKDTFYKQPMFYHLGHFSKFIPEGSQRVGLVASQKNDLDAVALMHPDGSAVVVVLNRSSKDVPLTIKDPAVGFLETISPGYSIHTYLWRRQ
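Compounds titrated against 0.2 nM normal enzyme, 30 uM resorufin beta-D-glucopyranoside substrate, citrate/phosphate buffer with taurocholate and tween-20, pH 5.9. Reaction ran 20 min at room temperature; fluorescence (Ex 548/Em 600) gave AC50.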
4-MU autofl: compound fluoresces in the 4-MU spectral region; compound autofluorescence, 340/450 nm, 4-MU equivalents; active compounds read high; 59,000 compounds, 11% hits; max dye-equivalent concentration, M
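Compounds in 100 mM Tris, pH 8.0, sat 15 min at room temperature before fluorescence was read at 340 nm excitation/450 nm emission; a per-plate six-point 4-MU standard curve converted signals to dye-equivalent concentration at each compound concentration.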
AID923: qHTS Assay for Allosteric/Competitive Inhibitors of Caspase-1: Spectroscopic Profiling in AFC Spectral Region; compound fluorescence, AFC spectral region (405/520 nm); AID 923, 2007; 75,000 compounds, 1.1% hits; Potency, µM (highest dose often 57.5 µM), most hits filed as activators; active means well fitted activation curve with a large enough effect; inconclusive means small, poorly fitted or top-dose-only effect
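Titrations up to 57 uM read every 20 sec for 3 min (405/520 nm) with 50 nM caspase 1 and 5 uM Ac-WEHD-AFC, pH 7.5 HEPES buffer. Fluorescence-vs-time intercept gave baseline, scaled against on-plate AFC standard.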
A350 fluor: compound fluoresces in the Alexa 350 spectral region | 59,000 compounds, 11% hits | max dye-equivalent concentration, M | Compound autofluorescence, 340/450 nm, Alexa 350 dye-equivalents; active compounds read high
A647 autofl: compound fluoresces in the A647 spectral region; 59,000 tested, under 10 active; max dye-equivalent concentration, M; Compound fluorescence, A647 channel (570/671 nm), Tris buffer; call rule not given here
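Tris 100 mM pH 8.0; cpd + A647 stds pin-transferred; 15 min RT; CCD imager, ex 570/em 671. Output = A647-equivalent conc. per cpd conc.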
Hits are given with their value; i = inactive; ? = inconclusive; nt = not tested or not shown; [ ] = dose if it differs, or a comment. Unless noted, no stated cut-off is given here; in the data, active means max dye-equivalent concentration above about 10 nM; inconclusive means mostly about 1.1 nM to 9.6 nM; inactive means weaker than that.

SMILES	GBA activity	4-MU autofl	AID923	A350 fluor	A647 autofl
c1ccc(-c2nc3ccccc3nc2N2CCOCC2)cc1	i	1.96e-07M	i	2.43e-07M	i
COc1cc(-c2nnc3sc(-c4ccncc4)nn23)cc(OC)c1OC	i	i	i	i	i
CSc1nnc(-c2cc3ccccc3cc2O)n1C	i	3.27e-07M	i	2.58e-07M	i
Cc1ccc(CNC(=O)[C@@H]2C[C@H]2[C@@H](NP(=O)(c2ccccc2)c2ccccc2)c2ccccc2)o1	nt	nt	i	nt	nt
NCCNS(=O)(=O)c1ccc(N)cc1	nt	i	i[11.5 µM]	i	i
CC1(C)NC(=O)N(CC(O)CN2CCCCC2)C1=O (stereo not drawn)	i	2.31e-08M	i	2.41e-08M	i
CC12CC[C@@H]3c4ccc(OS(=O)(=O)O)cc4CC[C@H]3C1CCC2=O (stereo partly drawn)	nt	i	i	i	i
CCCn1c(NC(=O)c2cccc(S(=O)(=O)N3CCCC3)c2)nc2ccccc21	nt	3.27e-08M	i	3.04e-08M	i
CCN(CC)c1ccc(-c2nn3c(-c4cccnc4)nnc3s2)cc1	nt	1.26e-07M	nt	1.41e-07M	i
c1ccc2c(c1)c1ccccc1n2Cn1c2ccccc2c2ccccc21	nt	i	i[11.5 µM]	i	i
CN(C)C(=O)c1ccc(-c2nc(N3CCOCC3)c3ccccc3n2)cc1	nt	3.3e-08M	i	3.67e-08M	i
CCOC(=O)c1cnc2ccc(C(=O)OC)cc2c1NCc1ccco1	i	3.84e-08M	i	3.97e-08M	i
COc1ccc(-c2nn3c(-c4ccco4)nnc3s2)cc1OC	i	?	i	?	i
Cc1cc(=O)[nH]c(/N=C(\N)Nc2ccc(Cl)cc2)n1	nt	i	i[11.5 µM]	i	i
COc1cc(OC)c(-c2nn3c(-c4ccncc4)nnc3s2)cc1OC	i	1.38e-08M	i	1.5e-08M	i
CCCNC(=O)OC[C@H]1O[C@@H](CCO/N=C2/[C@H]3O[C@@H]3[C@@H](O)[C@H]3[C@H]2CCn2c(=O)n(-c4ccccc4)c(=O)n23)C=C[C@@H]1Oc1ccc(OC)cc1	nt	nt	i[11.5 µM]	nt	nt
Cn1c(N2CCOCC2)nc(-c2ccccc2)c1-c1ccccc1	8.58	?	i	?	i
c1ccc2nc(N3CCOCC3)c(N3CCOCC3)nc2c1	i	i	i	i	i
CN(Cc1ccco1)c1ccnc(-c2cccc(C#N)c2)n1	nt	i	i	i	i
Cc1cc(C)c2c(n1)nn1c(NCCCN3CCOCC3)cc(C)nc21	i	2.12e-06M	i	2.41e-06M	i
CC1(C)NC(=O)N(CC(O)COC2CCCCC2)C1=O (stereo not drawn)	i	i	i	i	i
CN1CCN(CC(C)(C)NS(=O)(=O)c2ccc(Cl)cc2)CC1	14.2	i	i	?	i
c1ccc(-n2c(-c3ccncc3)nnc2N2CCOCC2)cc1	i	i	i	i	i
CN(C)C(=O)c1ccc(-c2nc(-n3ccnc3)c3ccccc3n2)cc1	nt	i	i	i	i
Clc1ccc(N2CCN(c3ncnc4c3oc3ccccc34)CC2)cc1	i	i	i	?	i
SMILES	GBA activity	4-MU autofl	AID923	A350 fluor	A647 autofl
CCOC(=O)Nc1nc(-c2ccccc2)c(C)s1	nt	i	i[11.5 µM]	i	i
C/C(CCN1CCCc2nc(C)c(C)cc21)=N\O[C@@H](C)CN1CCCCc2nc(C)c(C)cc21	nt	nt	i[11.5 µM]	nt	nt
O=C(/C=N/O)NCCCCNC(=O)/C=N/O	nt	nt	i[11.5 µM]	nt	nt
Nc1nc2c(nc(Br)n2[C@@H]2O[C@H]3COP(=O)(O)O[C@@H]3[C@H]2O)c(=O)[nH]1	nt	i	i	i	i
COc1cc(OC)c(-c2nn3c(-c4ccco4)nnc3s2)cc1OC	i	2.33e-07M	i	2.86e-07M	i
CCCn1c(NC(=O)c2ccc(C)cc2)nc2ccccc21	i	5.05e-08M	i	6.22e-08M	i
COc1cc(OC)c(-c2nn3c(-c4cccnc4)nnc3s2)cc1OC	i	3.48e-07M	i	4.38e-07M	i
CCOC(=O)C1CCN(c2ncnc3c2oc2ccc(Cl)cc23)CC1	13.3	i	i	i	i
CCOC(=O)N1CCN(c2ncnc3c2[nH]c2ccc(OC)cc23)CC1	nt	1.43e-07M	nt	1.62e-07M	i
CCOC(=O)C1CCN(c2ncnc3c2[nH]c2cccc(OC)c23)CC1	i	6.12e-07M	i	8.07e-07M	i
COc1ccc(-c2cc3nc(C)cc(NCCO)n3n2)cc1	i	i	i	i	i
COc1cc(-c2nn3c(-c4ccccc4)nnc3s2)cc(OC)c1OC	i	i	i	i	i
c1cncc(-c2nnc3sc(-c4ccco4)nn23)c1	nt	?	nt	?	i
COc1cccc2[nH]c3c(N4CCCCC4)ncnc3c12	i	5.37e-08M	i	6.48e-08M	i
CCCn1c(NC(=O)c2ccccc2)nc2ccccc21	i	i	i	i	i
